Assay results from PubChem BioAssay (Tox21).
Records with an inconclusive call do not appear. Where a call stands in place of a potency, no number is given. Values without a mark were called inactive. The source made the active and inactive calls. Unless noted, calls come from the whole dose curve; as a rule, active = well fitted curve in the direction sought with a large enough effect in the repeat runs; inconclusive = weak or mixed curves; inactive = no such curve, though single readings can be large; an effect the other way counts as inactive or inconclusive.

Tests used:
[1] = target: Retinoic acid receptor RXR-alpha (Homo sapiens) (UniProt P19793); experiment: qHTS assay to identify small molecule agonists of the RXR signaling pathway (AID 1159527; calls by dose curve; note: nearly all actives have a fitted effect of over 35% in size; note: potency is the fitted concentration of half-maximal effect)
Sequence of Retinoic acid receptor RXR-alpha (Homo sapiens) (P19793 whole entry, looked up): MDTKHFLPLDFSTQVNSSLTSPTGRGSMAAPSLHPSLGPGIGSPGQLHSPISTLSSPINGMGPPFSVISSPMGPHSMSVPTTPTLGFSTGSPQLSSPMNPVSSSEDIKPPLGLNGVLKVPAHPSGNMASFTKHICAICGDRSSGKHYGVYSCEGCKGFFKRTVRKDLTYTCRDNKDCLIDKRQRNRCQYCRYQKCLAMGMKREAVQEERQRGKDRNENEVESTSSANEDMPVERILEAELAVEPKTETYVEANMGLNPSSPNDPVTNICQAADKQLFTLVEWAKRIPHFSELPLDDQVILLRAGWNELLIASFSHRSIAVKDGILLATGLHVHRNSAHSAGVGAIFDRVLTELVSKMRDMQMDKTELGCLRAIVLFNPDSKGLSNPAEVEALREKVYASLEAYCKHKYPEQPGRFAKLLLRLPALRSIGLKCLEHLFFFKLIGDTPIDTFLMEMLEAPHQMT
Method in brief: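 Fluorescence ratio readout (460 vs 530 nm) from GeneBLAzer RXR-alpha HEK 293T cells after 16 hr compound treatment; cells seeded 5 hr beforehand in low-serum, charcoal-stripped medium.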

[2] = qHTS assay to identify small molecule agonists of the RXR signaling pathway - cell viability counter screen (AID 1159529); note: nearly all actives have a fitted effect of over 50% in size; note: potency is the fitted concentration of half-maximal effect;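 for activity change, negative = cytotoxicity: HEK 293T cells carrying an RXR-alpha UAS beta-lactamase reporter; series mostly up to about 77 µM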
Method in brief: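 Viability read-out for the RXR-alpha agonist qHTS: luminescent CellTiter-Glo signal after 30 min at RT. HEK 293T bla reporter cells, 2% charcoal-stripped FBS, 16 hr compound incubation; tetraoctyl ammonium bromide as cytotoxic control.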

[3] = qHTS assay to identify small molecule antagonists of the retinoid acid receptor (RAR) signaling pathway - cell viability counter screen (AID 1159551); note: nearly all actives have a fitted effect of over 35% in size
Method in brief: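 Retinol-stimulated (1 uM final) C3RL4 cells, compound 6 h, 37 C; readout CellTiter-Glo luminescence (ATP) after 30 min RT incubation.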

[4] = qHTS assay to identify small molecule antagonists of the retinoic acid receptor (RAR) signaling pathway (AID 1159552; note: nearly all actives have a fitted effect of over 50% in size; note: potency is the fitted concentration of half-maximal effect)
Method in brief: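 Using a RARE-driven luciferase construct in C3RL4 cells, retinol at 1 uM final provided the agonist stimulus while compounds were co-applied. After 6 hours at 37 C, luminescence was recorded to flag inhibitors of retinol signaling.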

[5] = qHTS assay to identify small molecule agonists of the retinoic acid receptor (RAR) signaling pathway (AID 1159553)
Method in brief: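 Reporter readout comes from luciferase under RARE control in C3RL4 cells; compound exposure lasts 6 hr at 37 C in 5% CO2, and luminescence is recorded following a 30 min room-temperature incubation with reagent.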

[6] = qHTS assay to identify small molecule antagonists of the estrogen related receptor signaling pathway with the pleiotropic PPARgamma coactivator (PGC) cell viability counter screen (AID 1224822;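 note: series mostly up to about 46 µM; viability read after 17.5 h compound exposure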)
Method in brief: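 PGC/ERR cells were plated at 2,000 per well and allowed 6 h to settle before compound addition. Following 17.5 h at 37 C, CellTiter-Fluor reagent was added and fluorescence was read 30 min later.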

CCCCCCCCCCCCCCCCBr
activation [1]: 0.932% [at 15.8 µM]
activity change, negative = cytotoxicity [2]: 2.29% [at 15.8 µM]
activity change, negative = cytotoxicity [3]: 5.27% [at 19 µM]
activity, negative = inhibition [4]: -1.48% [at 19 µM]
Potency [5]: inactive

CC1(C)C2=CCCC(C)(C)[C@]23CC[C@H]1C3
Potency [1]: inactive
Potency [3]: inactive
Potency [4]: inactive
Potency [5]: inactive

C[C@@H]1C[C@H]2[C@@H]3CCC4=CC(=O)C=C[C@]4(C)[C@@]3(F)[C@@H](O)C[C@]2(C)[C@H]1C(=O)CO
Potency [1]: inactive
Potency [3]: inactive
Potency [4]: inactive
Potency [5]: inactive

c1cnc2c(n1)CCCC2
Potency [1]: inactive
Potency [2]: inactive
Potency [4]: inactive
Potency [5]: inactive

CCCOCCOCCO
Potency [1]: inactive
Potency [2]: inactive
Potency [4]: inactive
Potency [5]: inactive

CCOC(=O)N1CCC(n2c(=O)[nH]c3cc(Cl)ccc32)CC1
Potency [1]: inactive
Potency [3]: inactive
Potency [4]: inactive
Potency [5]: inactive

CNC(=S)NC
Potency [1]: 38.9 µM (active)
Potency [4]: inactive

CCc1c2c(nc3ccc(OC(=O)N4CCC(N5CCCCC5)CC4)cc13)-c1cc3c(c(=O)n1C2)COC(=O)[C@]3(O)CC
Potency [2]: inactive

Nc1nc(Cl)nc2c1ncn2[C@@H]1O[C@H](CO)[C@@H](O)[C@@H]1F
Potency [1]: inactive
Potency [2]: inactive
Potency [5]: inactive

C=CCOC(=O)/C=C\C(=O)OCC=C
Potency [2]: inactive
Potency [3]: inactive

Cc1ccc(S)cc1
Potency [2]: inactive
Potency [3]: inactive

CCC(C(=O)OCCOCCN(CC)CC)c1ccccc1 (centres undefined)
Potency [1]: inactive
Potency [4]: inactive
Potency [5]: inactive

CC(C)C(OC(=O)c1ccccc1)C(C)(C)COC(=O)c1ccccc1 (centres undefined)
Potency [1]: inactive
Potency [3]: inactive
Potency [4]: inactive

CC(C)OCC1CO1 (centres undefined)
Potency [1]: inactive
Potency [2]: inactive
Potency [4]: inactive

CC(=O)CC(c1ccc([N+](=O)[O-])cc1)c1c(O)c2ccccc2oc1=O (centres undefined)
Potency [2]: inactive
Potency [3]: inactive

Cc1cc(O)c(C(C)C)cc1Cl
Potency [1]: inactive
Potency [3]: inactive
Potency [4]: inactive
Potency [5]: inactive

CC(C)(C)C(=O)O
Potency [1]: 39.1 µM (active)
Potency [2]: inactive
Potency [4]: inactive
Potency [5]: inactive

COCC(O)CO (centres undefined)
Potency [1]: inactive
Potency [2]: inactive
Potency [4]: inactive
Potency [5]: inactive

CCC1(C)CC(=O)NC1=O (centres undefined)
Potency [1]: inactive
Potency [2]: inactive
Potency [3]: inactive
outcome [6]: inactive

C=CC(C)(O)CCCC(C)CCCC(C)CCCC(C)C (centres undefined)
Potency [1]: 6.13 µM (active)
Potency [2]: inactive
Potency [4]: inactive
Potency [5]: inactive

O=C1OCCN1/N=C/c1ccc([N+](=O)[O-])o1
Potency [1]: inactive
Potency [2]: inactive
Potency [5]: inactive

COc1cc2c(N3CCN(C(=O)Nc4ccc(OC(C)C)cc4)CC3)ncnc2cc1OCCCN1CCCCC1
Potency [1]: inactive
Potency [3]: inactive
Potency [5]: inactive

CCCCOC(=O)CCS
Potency [1]: inactive
Potency [2]: inactive
Potency [5]: inactive

CC(C)CCCC(=O)O
Potency [1]: inactive
Potency [2]: inactive
Potency [4]: inactive
Potency [5]: inactive

CC(=O)[C@H]1CC[C@H]2[C@@H]3C[C@H](C)C4=CC(=O)CC[C@]4(C)[C@H]3[C@@H](O)C[C@]12C
Potency [1]: inactive
Potency [2]: inactive
Potency [5]: inactive

CCCCN(CCCC)CCCOC(=O)c1ccc(N)cc1
Potency [1]: inactive
Potency [3]: inactive
Potency [4]: inactive
Potency [5]: inactive

OC/C(Br)=C(\Br)CO
Potency [1]: inactive
Potency [2]: inactive
Potency [4]: inactive
Potency [5]: inactive

C[N+](C)(C)CCOC(N)=O
Potency [1]: inactive
Potency [2]: inactive
Potency [4]: inactive
Potency [5]: inactive
outcome [6]: inactive

CCCCC/C(=C\c1ccccc1)CO
Potency [1]: inactive
Potency [3]: inactive
Potency [4]: inactive
Potency [5]: inactive

CCCCC(=O)O[C@]1(C(=O)CO)CC[C@H]2[C@@H]3CCC4=CC(=O)CC[C@]4(C)[C@H]3[C@@H](O)C[C@@]21C
Potency [1]: inactive
Potency [3]: inactive
Potency [4]: inactive
Potency [5]: inactive

C1COCO1
Potency [2]: inactive

COCc1c(C(C)C)nc(C(C)C)c(/C=C/[C@@H](O)C[C@@H](O)CC(=O)O)c1-c1ccc(F)cc1
Potency [1]: inactive
Potency [4]: inactive
Potency [5]: inactive

CC1C2CC(CC2C2CCCC(O)C2)C1(C)C (centres undefined)
Potency [2]: 38.9 µM (active)

Cc1cc(OI)c(C(C)C)cc1-c1cc(C(C)C)c(OI)cc1C
Potency [1]: inactive
Potency [2]: inactive
Potency [4]: inactive
Potency [5]: inactive

O=C(CCCCCCC(=O)Nc1ccccc1)NO
Potency [1]: inactive
Potency [3]: inactive

Cc1ccccc1N1C(=O)c2cc(S(N)(=O)=O)c(Cl)cc2NC1C (centres undefined)
Potency [1]: inactive
Potency [2]: inactive
Potency [3]: inactive
outcome [6]: inactive

CCN(Cc1cccc(S(=O)(=O)O)c1)c1ccc(C(=C2C=CC(=[N+](CC)Cc3cccc(S(=O)(=O)[O-])c3)C=C2)c2ccccc2)cc1
Potency [1]: inactive
Potency [2]: inactive
Potency [4]: inactive
Potency [5]: inactive

CC[C@@H]([C@H](C)O)n1ncn(-c2ccc(N3CCN(c4ccc(OC[C@@H]5CO[C@@](Cn6cncn6)(c6ccc(F)cc6F)C5)cc4)CC3)cc2)c1=O
Potency [1]: inactive
Potency [2]: 4.77 µM (active)
Potency [5]: inactive

COC(=O)c1cc(S(N)(=O)=O)ccc1OC
Potency [1]: inactive
Potency [2]: inactive
Potency [4]: inactive
Potency [5]: inactive

COC(=O)[C@@H]1CC2=CC(=O)CC[C@]2(C)[C@@]23O[C@@H]2C[C@@]2(C)[C@@H](CC[C@@]24CCC(=O)O4)[C@H]13
Potency [1]: inactive
Potency [3]: inactive
Potency [4]: inactive
Potency [5]: inactive

O=C(CS)OCCOC(=O)CS
Potency [1]: inactive
Potency [3]: inactive
Potency [4]: 27.3 µM (active)
Potency [5]: inactive

CCOC(=O)OCC
Potency [2]: inactive
Potency [3]: inactive
